Measurements: paper PMC7862700, “An all-to-all approach to the identification of sequence-specific readers for epigenetic DNA modifications on cytosine”

Columns and labels:
Assay in all cases: DAPPL (digital affinity profiling via proximity ligation, sequencing); 10 mM Tris-HCl pH 7.5, 50 mM NaCl, 1 mM DTT, 4% glycerol, room temperature, 30 min; GST-TFs on glutathione beads, 16-mer random dsDNA library, 0.1% formaldehyde crosslink after washing; high values mean tight binding
Conditions in all cases: protein: recombinant; tags: N-terminal GST; dsDNA, one strand shown
[1] = molecular target: ETV1 (Homo sapiens, UniProt P50549 1-477)
ETV1, sequence (P50549 whole entry, the tested form may be a part): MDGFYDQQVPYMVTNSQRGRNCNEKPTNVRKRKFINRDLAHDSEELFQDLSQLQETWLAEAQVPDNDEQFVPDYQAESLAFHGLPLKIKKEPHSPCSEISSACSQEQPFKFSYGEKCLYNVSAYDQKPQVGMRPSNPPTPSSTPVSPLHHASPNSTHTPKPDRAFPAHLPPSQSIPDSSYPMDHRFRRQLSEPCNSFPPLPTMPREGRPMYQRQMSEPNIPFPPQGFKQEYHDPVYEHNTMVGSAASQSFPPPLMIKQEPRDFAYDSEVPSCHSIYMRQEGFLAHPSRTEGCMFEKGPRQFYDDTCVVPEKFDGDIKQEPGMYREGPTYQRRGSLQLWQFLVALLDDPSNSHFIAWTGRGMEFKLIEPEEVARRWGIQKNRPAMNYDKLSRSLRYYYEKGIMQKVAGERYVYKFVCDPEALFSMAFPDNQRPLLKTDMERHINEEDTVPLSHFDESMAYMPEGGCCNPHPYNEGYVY
Method in brief: (§1)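 Binding signal is each hexamer's read frequency for a factor divided by its frequency in the tag-only sample. The factors were GST-fused human transcription factors from yeast, captured on glutathione beads, DNA-barcoded and pooled with that sample. Pools were incubated with 200 nmole of a random double-stranded 16-mer DNA library in Tris/NaCl/DTT/glycerol buffer at room temperature for 30 min, then washed, crosslinked with 0.1% formaldehyde, proximity-ligated with BsaI/T4 ligase (1 h, 37 °C), PCR-amplified and sequenced on an Illumina NextSeq500.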

[2] = molecular target: T1, ERF (Homo sapiens, UniProt P50548 1-548)
T1 sequence: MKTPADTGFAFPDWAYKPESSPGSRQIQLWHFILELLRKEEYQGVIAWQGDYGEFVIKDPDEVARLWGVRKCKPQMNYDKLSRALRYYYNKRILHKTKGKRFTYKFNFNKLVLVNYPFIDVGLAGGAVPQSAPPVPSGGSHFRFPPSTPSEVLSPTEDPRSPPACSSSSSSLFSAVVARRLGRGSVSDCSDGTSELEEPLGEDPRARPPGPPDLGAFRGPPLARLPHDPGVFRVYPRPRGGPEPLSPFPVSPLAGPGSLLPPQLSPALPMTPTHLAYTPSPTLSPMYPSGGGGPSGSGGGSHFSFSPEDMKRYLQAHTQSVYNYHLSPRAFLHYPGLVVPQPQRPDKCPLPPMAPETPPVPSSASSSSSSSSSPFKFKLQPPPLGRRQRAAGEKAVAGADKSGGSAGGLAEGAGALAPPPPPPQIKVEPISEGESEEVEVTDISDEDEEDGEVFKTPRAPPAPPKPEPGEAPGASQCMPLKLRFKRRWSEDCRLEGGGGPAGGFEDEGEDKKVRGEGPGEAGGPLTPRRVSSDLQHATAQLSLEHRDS
Method in brief: as §1

[3] = molecular target: T2, ETV3L (Homo sapiens, UniProt Q6ZN32 1-361)
T2 sequence: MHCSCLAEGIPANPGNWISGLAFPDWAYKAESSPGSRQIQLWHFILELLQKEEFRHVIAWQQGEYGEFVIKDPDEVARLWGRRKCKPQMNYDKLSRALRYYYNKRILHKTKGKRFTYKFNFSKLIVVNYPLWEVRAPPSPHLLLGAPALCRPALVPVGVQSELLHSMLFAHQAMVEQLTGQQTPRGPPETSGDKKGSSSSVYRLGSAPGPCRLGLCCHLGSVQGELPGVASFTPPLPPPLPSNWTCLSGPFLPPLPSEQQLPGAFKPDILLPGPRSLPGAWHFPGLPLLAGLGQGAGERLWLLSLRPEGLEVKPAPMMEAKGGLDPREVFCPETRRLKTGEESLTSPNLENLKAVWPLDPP
Method in brief: as §1

[4] = molecular target: T3, ETS2 (Homo sapiens, UniProt P15036 1-469)
T3 sequence: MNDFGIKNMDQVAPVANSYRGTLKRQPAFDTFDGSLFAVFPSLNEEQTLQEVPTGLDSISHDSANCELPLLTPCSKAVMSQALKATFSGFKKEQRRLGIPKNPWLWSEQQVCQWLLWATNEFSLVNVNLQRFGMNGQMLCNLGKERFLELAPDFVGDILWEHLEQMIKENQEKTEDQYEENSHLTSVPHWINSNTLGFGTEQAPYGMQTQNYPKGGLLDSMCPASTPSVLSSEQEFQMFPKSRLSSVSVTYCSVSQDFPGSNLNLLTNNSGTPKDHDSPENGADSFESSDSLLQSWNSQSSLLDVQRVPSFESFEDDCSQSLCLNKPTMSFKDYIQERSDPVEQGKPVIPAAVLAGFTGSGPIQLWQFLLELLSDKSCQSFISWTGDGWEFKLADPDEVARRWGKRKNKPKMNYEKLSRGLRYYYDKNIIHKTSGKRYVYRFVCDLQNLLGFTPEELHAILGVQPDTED
Method in brief: as §1

[5] = molecular target: T4, SPDEF (Homo sapiens, UniProt O95238 1-335)
T4 sequence: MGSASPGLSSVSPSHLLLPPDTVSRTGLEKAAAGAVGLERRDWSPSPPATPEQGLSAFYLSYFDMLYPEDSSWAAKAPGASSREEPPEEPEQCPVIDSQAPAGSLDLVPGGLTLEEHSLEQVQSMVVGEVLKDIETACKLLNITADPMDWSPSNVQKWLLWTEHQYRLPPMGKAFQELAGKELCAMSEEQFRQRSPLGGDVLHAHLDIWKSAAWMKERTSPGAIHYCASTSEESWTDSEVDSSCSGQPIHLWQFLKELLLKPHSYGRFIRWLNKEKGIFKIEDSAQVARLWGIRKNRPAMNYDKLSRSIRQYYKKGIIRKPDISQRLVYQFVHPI
Method in brief: as §1

[6] = molecular target: T5, ETV7 (Homo sapiens, UniProt Q9Y603 1-341)
T5 sequence: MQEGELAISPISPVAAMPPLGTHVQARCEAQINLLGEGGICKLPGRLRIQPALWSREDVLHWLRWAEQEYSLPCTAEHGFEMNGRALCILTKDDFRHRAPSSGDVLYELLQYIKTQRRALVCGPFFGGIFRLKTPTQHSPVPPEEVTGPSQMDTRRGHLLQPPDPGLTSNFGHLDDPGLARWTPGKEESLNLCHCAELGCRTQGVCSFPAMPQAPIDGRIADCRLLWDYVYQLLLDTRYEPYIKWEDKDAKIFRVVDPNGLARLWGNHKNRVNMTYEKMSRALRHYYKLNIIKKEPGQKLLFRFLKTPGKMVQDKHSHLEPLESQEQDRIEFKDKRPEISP
Method in brief: as §1

[7] = molecular target: T6, ELF5 (Homo sapiens, UniProt Q9UKW6-2 1-255)
T6 sequence: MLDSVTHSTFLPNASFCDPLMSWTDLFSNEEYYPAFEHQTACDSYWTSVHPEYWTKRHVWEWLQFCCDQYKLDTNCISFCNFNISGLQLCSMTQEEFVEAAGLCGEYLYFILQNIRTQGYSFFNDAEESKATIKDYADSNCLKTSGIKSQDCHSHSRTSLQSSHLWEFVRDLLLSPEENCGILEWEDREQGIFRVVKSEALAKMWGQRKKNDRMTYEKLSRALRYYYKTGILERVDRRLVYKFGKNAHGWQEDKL
Method in brief: as §1

[8] = molecular target: T7, ETV3 (Homo sapiens, UniProt P41162-2 1-143)
T7 sequence: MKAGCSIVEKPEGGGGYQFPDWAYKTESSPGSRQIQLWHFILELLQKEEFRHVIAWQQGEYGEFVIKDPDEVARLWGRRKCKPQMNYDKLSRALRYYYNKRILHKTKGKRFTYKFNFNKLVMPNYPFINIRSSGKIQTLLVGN
Method in brief: as §1

[9] = molecular target: ETV6 (Homo sapiens, UniProt P41212 1-452)
ETV6, sequence (P41212 whole entry): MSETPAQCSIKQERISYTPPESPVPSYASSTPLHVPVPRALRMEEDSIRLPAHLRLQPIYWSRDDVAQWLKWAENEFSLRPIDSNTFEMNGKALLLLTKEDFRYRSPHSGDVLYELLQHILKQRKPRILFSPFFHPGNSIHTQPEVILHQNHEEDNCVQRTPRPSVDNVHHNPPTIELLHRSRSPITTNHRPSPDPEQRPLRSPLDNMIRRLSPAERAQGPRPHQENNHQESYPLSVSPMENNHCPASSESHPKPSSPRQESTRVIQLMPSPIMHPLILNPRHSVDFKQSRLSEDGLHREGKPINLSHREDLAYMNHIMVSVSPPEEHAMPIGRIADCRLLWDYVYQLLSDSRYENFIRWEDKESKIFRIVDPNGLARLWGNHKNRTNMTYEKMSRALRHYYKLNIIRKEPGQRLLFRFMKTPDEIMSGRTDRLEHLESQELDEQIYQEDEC
Method in brief: as §1

What does the source list for TCTTAC?
binding signal [1]: 1.32 fold enrichment (6-mer frequency, TF over GST control); binding signal [2]: 1.29 fold enrichment (6-mer frequency, TF over GST control); binding signal [3]: 1.3 fold enrichment (6-mer frequency, TF over GST control); binding signal [4]: 1.21 fold enrichment (6-mer frequency, TF over GST control); binding signal [5]: 1.36 fold enrichment (6-mer frequency, TF over GST control); binding signal [6]: 1.31 fold enrichment (6-mer frequency, TF over GST control); binding signal [7]: 1.24 fold enrichment (6-mer frequency, TF over GST control); binding signal [8]: 1.27 fold enrichment (6-mer frequency, TF over GST control); binding signal [9]: 1.33 fold enrichment (6-mer frequency, TF over GST control)
